# Screens deposited in PubChem BioAssay by National Center for Advancing Translational Sciences (NCATS).
# USP1 inh: blocks the human USP1/UAF1 deubiquitinase complex; O94782; recombinant USP1/UAF1, Ub-Rhodamine cleavage fluorescence; Potency, µM (titrated, usually from 57.1 µM), hits mostly inhibitors; actives 0.23% (n = 390,000); AID 743255; active = well fitted inhibition curve with a large enough effect; inconclusive = small, poorly fitted or top-dose-only effect; inactive = no such curve, though single readings can be large or run the other way; also: nearly all actives have a fitted effect of over 60% in size
# Target sequence (O94782 whole entry, looked up): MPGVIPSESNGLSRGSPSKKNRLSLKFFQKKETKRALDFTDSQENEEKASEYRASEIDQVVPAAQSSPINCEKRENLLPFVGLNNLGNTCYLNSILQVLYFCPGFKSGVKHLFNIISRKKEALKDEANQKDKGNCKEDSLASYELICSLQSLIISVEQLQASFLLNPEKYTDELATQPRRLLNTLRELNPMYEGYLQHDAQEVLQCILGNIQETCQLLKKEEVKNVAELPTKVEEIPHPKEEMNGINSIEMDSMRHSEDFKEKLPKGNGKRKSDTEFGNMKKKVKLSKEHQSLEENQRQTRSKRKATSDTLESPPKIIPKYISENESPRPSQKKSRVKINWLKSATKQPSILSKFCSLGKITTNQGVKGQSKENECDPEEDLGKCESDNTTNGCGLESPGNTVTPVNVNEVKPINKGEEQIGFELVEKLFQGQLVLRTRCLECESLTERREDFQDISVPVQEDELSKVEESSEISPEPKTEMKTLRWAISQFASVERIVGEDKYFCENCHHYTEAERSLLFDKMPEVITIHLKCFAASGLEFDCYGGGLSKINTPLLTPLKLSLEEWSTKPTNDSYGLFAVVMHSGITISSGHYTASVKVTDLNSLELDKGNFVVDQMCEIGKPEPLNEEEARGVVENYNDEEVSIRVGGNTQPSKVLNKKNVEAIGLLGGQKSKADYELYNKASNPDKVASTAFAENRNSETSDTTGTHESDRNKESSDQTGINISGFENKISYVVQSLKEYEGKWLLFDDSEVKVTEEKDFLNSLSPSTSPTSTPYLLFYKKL
#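 USP1/UAF1 complex at 1 nM was preincubated with compound for 15 min at room temperature, then Ub-Rho substrate (150nM final) was added. Fluorescence (480/540 nm) was read kinetically, 6 reads every 60 seconds.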
# hERG WT inh: blocks the wildtype human KCNH2 potassium channel; Q12809; U2OS, BacMam KCNH2, thallium flux FluxOr; stronger effect = lower value; activity change, % at 1.84 µM; actives 0.37% (n = 340,000);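 active = maximum activity change below -70%; inconclusive = maximum activity change between -70% and -50%; inactive = maximum activity change above -50%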
#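 U2OS cells were transduced with wild-type KCNH2 virus (2.03 x 10^8 / mL) for 4 h at room temperature, then cultured overnight at 37 C. Thallium flux was read with FluxOr dye. Rate constants were normalized to DMSO controls.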
# KCNH2 3.1 block: inhibitors of human KCNH2 3.1 potassium channel isoform. actives 0.95% (n = 340,000). U2OS KCNH2 3.1, thallium flux FluxOr; stronger effect = lower value. activity change, % (tested at about 1.8 µM);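 active = maximum activity change below -70%; inconclusive = maximum activity change from -70% to -50%; inactive = maximum activity change above -50%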;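 also: thallium influx rate constant from kinetic fluorescence after stimulation buffer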
#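 We transduce U2OS cells with the mutant 3.1 virus, culture them overnight, load FluxOr with Red40 quencher for 45 min, then add stimulation buffer and read kinetically for 2 min to derive a normalized rate constant.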
# Giardia killer: Giardia lamblia killing. Giardia lamblia trophozoite viability. activity change, % at 7.66 µM, hits read low. actives 0.15% (n = 340,000); in the data active = activity change below about -80%; inconclusive = between about -30% and that limit;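 also: parasites exposed to compound for two days anaerobically before the ATP read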
#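 Each well holds 100 Giardia trophozoites and compound. After two days (48 hrs) at 37 deg C in anaerobic conditions, ATP is quantified by luminescence.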
# FBPA coupling cs: counter-screen for Giardia aldolase inhibitors: coupling enzyme system | coupling enzyme system counterscreen, AmpLite Red fluorescence | activity change, negative = inhibition, % at 58.2 µM, hits read low | AID 2472 | actives 0.67% (n = 290,000); in the data active = activity change below about -30%
#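 Counterscreen of the coupled detection system alone, without aldolase: glyceraldehyde-3-phosphate coupling enzymes plus AmpLite Red readout. Compounds at 57.5 uM final, 10 min RT preincubation, 20 min RT reaction, fluorescence 525/598 nm.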
# Hits are given with their value; - = inactive; ? = inconclusive; . = not tested or not shown. Rows were chosen to be rich in hits. Some 1.7% of all compounds tested hit in one or more screens of this group.
SMILES,USP1 inh,hERG WT inh,KCNH2 3.1 block,Giardia killer,FBPA coupling cs
Cc1c(C)c2c(c(C)c1O)CC[C@@](C)(C(=O)O)O2,.,.,.,.,-34
CC(c1ccccc1)N1CCn2c(nc3cc(NC(=O)c4cccs4)ccc32)C1 (configuration not stated),-,-,-,-,-
COc1ccccc1NC(=O)C1=C(C)NC(=O)NC1c1ccccc1[N+](=O)[O-] (configuration not stated),-,-,-,-,-40.8
CCN1CCCC1CN(Cc1cc2ccc(C)cc2[nH]c1=O)C(=S)Nc1ccc(OC)cc1 (configuration not stated),-,-,-,-,-
CCOC(=O)c1nn(-c2ccccc2)c(=O)cc1SC(C)C,-,-,-72.0,-,-
O=C1C(NS(=O)(=O)c2cccs2)=C(N2CCN(c3ccccc3)CC2)C(=O)c2ccccc21,?,-,-,-,-33
Cc1cc(/C=C(\C#N)c2nc3ccccc3[nH]2)c(C)n1C,-,-,-,-,-
CCN(C(=O)c1ccc(=O)n(C)n1)c1c(N)n(Cc2ccccc2)c(=O)[nH]c1=O,-,-,-92.3,-,.
COc1ccccc1N1C(=O)c2ccccc2NC1c1ccncc1 (configuration not stated),-,-,-,-,-
CCOc1cc(/C=C(\C#N)C(=O)Nc2cccc(C(=O)O)c2)ccc1OCc1ccccc1Cl,?,-,-,-,-
Cc1ccc(S(=O)(=O)n2nc(-c3ccco3)nc2NCc2ccccc2Cl)cc1,-,.,.,.,.
COc1ccc(C(=O)NC2CC2)cc1OC1CCN(Cc2ccccc2O)CC1,-,-,-,-,.
O=C(Nc1ncc(Cc2ccc(SC(F)F)cc2)s1)c1ccc(OC(F)F)cc1,-,-,-82,-,-
O=C(NCCCc1nc2ccccc2n1CCCOc1ccccc1)C1CCCCC1,.,.,.,-,.
CCCn1c2ccccc2c2cnn(CC(=O)NC3CCCCC3)c(=O)c21,-,-225.9,-,-,.
O=C(O)c1cccc(Cl)n1,-,-,-,-,-
Cc1ccc(CCNC(=O)c2cc(-c3ccncc3)nc3ccccc23)cc1,-,-,-112,-,-
OC[C@@H](O)C(O)[C@H](O)[C@@H](O)CO (some centres not stated),.,.,.,.,-
Cc1oc(-c2ccc(Cl)cc2)nc1CN1CCC(C(=O)N2CCc3ccccc3C2)CC1,-,?,-78.2,-,-
Cc1ccc(-n2nc3c(c2NC(=O)c2ccc(Br)o2)CSC3)c(C)c1,-,-,-,-,-35.3
CCc1ccc(OCC(=O)NCc2nc(-c3cccc(C)c3)no2)c(Br)c1,-,.,.,.,.
CCCCS(=O)(=O)N1CCc2nc(COc3ccccc3)c3c(c2C1)CO[C@@H](C)C3,.,.,.,.,-
CCOC(=O)c1c(C)oc2c1c(C(c1ccncc1)N1CCOCC1)c(O)c1ccccc12 (configuration not stated),?,-,-,-,-48
CC1(C)CC(=O)CC2(C1)NCC(c1ccccc1)c1c2[nH]c2ccccc12 (configuration not stated),-,-74.9,-101.6,-,-
O=[N+]([O-])c1ccc(OCCCOc2cccc3cccnc23)cc1,-,-,-80,-,-
SMILES,USP1 inh,hERG WT inh,KCNH2 3.1 block,Giardia killer,FBPA coupling cs
COc1cc(/C=C\C(=O)Nc2cc(=O)n(C)c(=O)n2C)cc(OC)c1OC,-,-,-,-,-
Cc1nc(C)c(C(=O)N2CCCC(C(=O)c3ccc4ccccc4c3)C2)s1 (configuration not stated),-,-,-,-,-
O=S(=O)(Nc1ccc(O)c2ccccc12)c1cccs1,-,-,-,-,-35
C=CCN1C(=O)c2ccc(C(=O)N(CC(C)C)c3c(N)n(CCCC)c(=O)[nH]c3=O)cc2C1=O,?,-,-147.2,-,.
c1coc(-c2nnc(-c3ccco3)nn2)c1,25µM,-,-,-,-44
O=[N+]([O-])c1ccc(COc2cccc3cccnc23)cc1,-,-,-,-,-
COc1ccc2nc(SCC(=O)N3CCCCC3)c(C#N)cc2c1,-,-,-,-,-
COc1ncnc2c1NC1=C(S2)C(=NCCC(=O)O)CC(C)(C)C1,?,-,-,-,-48.1
CCN(CC)C(=O)CSc1nnc2nnc3cc(Cl)ccc3n12,?,-,-,-81.1,-
Cc1nn(-c2ccccc2)c2c1C1(C(=O)N(C(C)C)c3ccccc31)C(C#N)=C(N)O2 (configuration not stated),-,-,-,-,-55.0
COc1cccc2c1N(C)C(=O)CC21C=CC(=O)C=C1,.,.,.,-,-
CCCCC(Sc1ccc2nnc(-c3ccccn3)n2n1)C(=O)O (configuration not stated),.,.,.,-,.
CCOC(=O)c1cc2c(ccn2C)n1CC(=O)N1CCN(c2cccc(C(F)(F)F)c2)CC1,-,-,-,-,-33
O=[N+]([O-])c1ccc(OCCCCCN2CCOCC2)cc1,-,-,-,-,-
CCOC(=O)c1ccc(CC(=O)c2oc3cc(O)ccc3c2C)o1,-,-,-,-,-
O=[N+]([O-])c1ccc(Sc2cccc3cccnc23)cc1,-,-,-,-,-42
CC1(C)OC(C)(C)/C(=C/Nc2ccc(O)cc2)C1=O,?,-,-,-,-44.5
Cc1ccccc1OCC(=O)NCC(=O)OCC(=O)c1ccc(-c2ccccc2)cc1,.,.,.,-,.
COc1ccc2c(c1)CCc1cc(C(=O)N3CCN(c4ccc(N5CCOCC5)nn4)CC3)sc1-2,-,-,-,-,-58
CCOc1ccc(C(=O)Nc2ccc(NC(=O)c3ccco3)c(Cl)c2)cc1Cl,?,-,-72.1,-,-
CCCCCCCC1=Cc2ccccc2C(CC(=O)c2ccccc2)N1C(=O)OC (configuration not stated),.,.,.,.,-
C/C=C(\C)CN1CCC(Oc2cc(C(=O)NC3CC3)ccc2OC)CC1,-,-,.,-,.
COC(=O)C1=C(C)[C@H](O)[C@@H](C)[C@](C)(c2cc(OC)c(C)c(OC)c2COc2ccccc2)O1,.,.,.,.,-
COCC(C)NC(=O)C1=CC(c2ccc3c(c2)OCO3)=NS(=O)(=O)N1C (configuration not stated),-,.,.,.,.
CCCCCCn1cc(C(=O)OCC)c(=O)c2cc(F)c(F)cc21,-,-,-,-,-
SMILES,USP1 inh,hERG WT inh,KCNH2 3.1 block,Giardia killer,FBPA coupling cs
O=C(NCc1ccco1)NC(=O)c1csc([N+](=O)[O-])c1,-,-,-,-81.8,-
Cc1c(CN2CCC(C(=O)Nc3cccc(-c4cccc(Cl)c4)c3)CC2)cnn1C,-,-100,-85,-,-
CN(C(=S)Nc1cccnc1)c1ccc(O)cc1,-,-,-,-,-33.3
Cc1cccc(C)c1Nc1oc(-c2ccccc2)nc1-c1ccccc1,.,.,.,.,-
Oc1ccc(C(=S)N2CCCCCC2)cc1,-,-,-,-,-
CCOC(=O)c1ccc(CC(=O)c2ccc(O)c(O)c2O)o1,-,-,-,-,-48
Cc1cc(OC(C)C(=O)Nc2cccc(-c3nc4ccccc4o3)c2)cc(C)c1Cl (configuration not stated),-,.,.,.,.
NC(=O)c1ccccc1NC(=O)CN1CCCCCC1,-,-,-,-,.
CSC1SCC2C(=O)N(C)C(C(C)C)C(=O)OCC(NC(=O)c3cnc4ccccc4n3)C(=O)NC(C)C(=O)N(C)C1C(=O)N(C)C(C(C)C)C(=O)OCC(NC(=O)c1cnc3ccccc3n1)C(=O)NC(C)C(=O)N2C (configuration not stated),-,-,-,?,.
